Records with an inconclusive call do not appear. Unmarked numbers belong to inactive results. Activity calls are given as the source filed them. Calls follow the shape of the dose curve; as a rule, active = well fitted cell-killing curve with a large enough effect; inconclusive = small, poorly fitted or top-dose-only effect, or effect the other way; inactive = flat fitted curve, though single readings scatter.
Test: Compound cytotoxicity measured by an ATP content assay as a counter-screen for lead compounds in human astrocytoma cell line (SNB-19)
Conditions: SNB-19 astrocytoma viability, ATP luminescence; series mostly up to 46.1 µM; activity change, negative = cytotoxicity: at the top concentration
Procedure: National Center for Advancing Translational Sciences [NCATS] Johns Hopkins University School of Medicine Florida State University Assay Overview: Many compounds can cause cytotoxicity at high compound concentrations. […] The compound cytotoxicity may also cause side effects or toxicity in human. Thus, the compound cytotoxicity needs to be measured in each cell type and each compound incubation time - same as these in the compound screening assay. The compound cytotoxicity can be measured by cell viability assays such as the ATP content assay. We use an ATP content assay kit for cell viability measurement. It measures ATP content (level) in human astrocytoma cell line (SNB-19) using a luminescence readout that is proportional to viable cell numbers. Decrease in the luminescence signal after the compound treatment indicates reduced cell viability and cell death caused by compound treatment.
Assay Protocol Summary: The medium for SNB-19 cells is composed of RPMI 1640 (ATCC, Cat.# 30-2001), 10% fetal bovine serum (FBS) (GE healthcare Life Sciences, Cat.# SH30071.03), and 1% Pen/Strep (Gibco, Cat.# 15140-122). The ATP content assay kit (PerkinElmer, Cat.# 6016731) was used to determine cell viability. The reagent was reconstituted and prepared as described by the manufacturer. Cells were seeded in 384- or 1536-well assay plates and cultured at 37 C with 5% CO2 for 16 to 20 hours. The typical cell seeding density in the 1536-well plate assay is 250 cells/well in 3ul medium for SNB-19 cells in tissue culture treated plates. Compounds were added to cells and incubated for a specific time such as 6, 24, or 72 hours before addition of the reagent mixture of the ATP content assay kit at 1:1 ratio. After incubation at room temperature for 10 minutes, the luminescence intensity in assay plates was measured using a ViewLux plate reader (PerkinElmer). […] The percentage inhibitions of the decreased cell viability by small molecules were then calculated that indicate compound cytotoxicity.
In the case of `O=C(O)c1cccc(-c2noc(-c3ccccc3F)n2)c1`, the Potency was 5.48 µM (active).
In the case of `CC(C)c1ccc2oc3nc(N)c(C(=O)O)cc3c(=O)c2c1`, the Potency was 1.55 µM (active).
For `[O-][n+]1ccccc1SSc1cccc[n+]1[O-]`, the Potency was 0.708 µM (active).
With `COc1ccc(C=CC(=O)Nc2ccccc2C(=O)O)cc1OC` the “activity change, negative = cytotoxicity” value was -17.9%.
In the case of `O=C(C=CC=Cc1ccc2c(c1)OCO2)N1CCCCC1`, the “activity change, negative = cytotoxicity” value was -3.2%.
In the case of `COc1cc2nc(N3CCN(C(=O)C4CCCO4)CC3)nc(N)c2cc1OC` (stereo not given), the “activity change, negative = cytotoxicity” value was 7.25%.
For `CC(=O)Oc1ccccc1C(=O)Nc1ncc([N+](=O)[O-])s1`, the “activity change, negative = cytotoxicity” value was -25.3% [at 88.3 µM].
In the case of `CC(C(=O)O)c1ccc(C(=O)c2ccccc2)s1` (stereo not given), the “activity change, negative = cytotoxicity” value was -14.1%.
In the case of `CC(=O)OC(C)OC(=O)C(C)c1ccc(-c2ccccc2)c(F)c1` (stereo not given), the “activity change, negative = cytotoxicity” value was -19.8%.
For `Cc1ccc(O)c(-n2nc3ccccc3n2)c1`, the “activity change, negative = cytotoxicity” value was -13.5%.
In the case of `C[C@@H](N)c1ccc(C(=O)Nc2ccnc3[nH]ccc23)cc1`, the “activity change, negative = cytotoxicity” value was 10.8%.
In the case of `CCC(C)SSc1ncc[nH]1` (stereo not given), the “activity change, negative = cytotoxicity” value was -19.8%.
For `COc1ccc(-c2cc(=O)c3c(O)cc(O)cc3o2)cc1O`, the “activity change, negative = cytotoxicity” value was 25.9%.
With `O=C1c2ccccc2-[n+]2ccc3c([nH]c4ccccc43)c21` the Potency was 4.35 µM (active).
With `COc1ccc2nc(NC(=O)Nc3ccccc3)sc2c1` the Potency was 19.5 µM (active).
With `NC1CCC(Nc2nc(Nc3ccc(C(=O)N4CCCCC4)cc3)c3ncn(-c4cccc(F)c4)c3n2)CC1` (stereo not given) the “activity change, negative = cytotoxicity” value was 10.2%.
With `O=C(Nc1ccc(OC(F)(F)F)cc1)c1sccc1NCc1ccnc2ccccc12` the “activity change, negative = cytotoxicity” value was -25%.
For `O=C(O)c1ccccc1Nc1cccc(C(F)(F)F)c1`, the “activity change, negative = cytotoxicity” value was -21.9%.
In the case of `Cc1cccc(/C=C/c2ccccc2)n1`, the “activity change, negative = cytotoxicity” value was -22.7%.
For `Nc1nc2ccc([N+](=O)[O-])cc2s1`, the “activity change, negative = cytotoxicity” value was 14.7% [at 88.3 µM].
For `COCCn1c2c([n+](Cc3cnccn3)c1C)C(=O)c1ccccc1C2=O`, the Potency was 0.0155 µM (active).
With `CCCC(=O)OC[C@@H](OC(=O)CCC)[C@@H](OC(=O)CCC)[C@H](Cn1c2nc(=O)[nH]c(=O)c-2nc2cc(C)c(C)cc21)OC(=O)CCC` the “activity change, negative = cytotoxicity” value was -10.5%.
With `O=C1C(Cl)=C(NCCN2CCOCC2)C(=O)c2ncccc21` the Potency was 6.15 µM (active).
With `CC(=C(CCOC(=O)C(C)C)SSC(CCOC(=O)C(C)C)=C(C)N(C=O)Cc1cnc(C)nc1N)N(C=O)Cc1cnc(C)nc1N` the “activity change, negative = cytotoxicity” value was -24.1%.
With `O=S(=O)(O)c1ccc2nc(-c3ccccc3)[nH]c2c1` the “activity change, negative = cytotoxicity” value was 1.86%.
In the case of `O=C(O)c1cc([N+](=O)[O-])ccc1NCCCc1ccccc1`, the “activity change, negative = cytotoxicity” value was -12%.
For `CC(C)(C)OC(=O)CN(Cc1ccc(Cl)cc1)Cc1ccc([N+](=O)[O-])s1`, the “activity change, negative = cytotoxicity” value was -23.7% [at 88.3 µM].
With `O=S(=O)(O)CCSSCCS(=O)(=O)O` the “activity change, negative = cytotoxicity” value was -11.8%.
In the case of `N#C/C(=C\c1ccc(O)c(O)c1)C(=O)Nc1ccccc1`, the “activity change, negative = cytotoxicity” value was 9.03%.
For `O=C1c2ccccc2C(=O)c2c(NCCc3ccc(O)cc3)ccc(NCCc3ccc(O)cc3)c21`, the “activity change, negative = cytotoxicity” value was -32.8%.
With `Nc1ncnc2c1ncn2[C@@H]1O[C@@H](CO)[C@H](O)[C@H]1O` the “activity change, negative = cytotoxicity” value was -8.91% [at 23.8 µM].
In the case of `Oc1ccc(/C=C/c2cc(O)cc(O)c2)cc1`, the Potency was 24.5 µM (active).
With `COc1ccnc2c1CCCCC2S(=O)c1nc2ccccc2[nH]1` (stereo not given) the “activity change, negative = cytotoxicity” value was -9.48%.
With `C[C@H](NC(=O)C(=O)Nc1ccccc1C(C)(C)C)C(=O)N[C@@H](CC(=O)O)C(=O)COc1c(F)c(F)cc(F)c1F` the “activity change, negative = cytotoxicity” value was 0.887%.
In the case of `O=c1c(-c2ccc(O)cc2)coc2cc(OC3O[C@H](CO)[C@H](O)[C@H](O)[C@H]3O)cc(O)c12` (stereo not given in full), the “activity change, negative = cytotoxicity” value was -18.9%.
For `O[C@@H](COc1cccc2ncccc12)CN1CCN(C2c3ccccc3[C@@H]3[C@H](c4ccccc42)C3(F)F)CC1` (stereo not given in full), the “activity change, negative = cytotoxicity” value was 2.37%.
With `Cc1nc(N)sc1-c1ccnc(Nc2ccc(N3CCOCC3)cc2)n1` the “activity change, negative = cytotoxicity” value was 8.47%.
With `CCCS(=O)c1ccc2nc(NC(=O)OC)[nH]c2c1` (stereo not given) the “activity change, negative = cytotoxicity” value was 16.2%.
With `CN1CC(=O)N/C1=N/C(=O)Nc1cccc(Cl)c1` the “activity change, negative = cytotoxicity” value was -5.23%.
In the case of `COc1ccc(-c2cc(=S)ss2)cc1`, the “activity change, negative = cytotoxicity” value was -1.94%.
